hcDAF-12 act = activates DAF-12 receptor from parasite H. contortus. HEK293 hcDAF-12 lit1-tk-luc reporter, luminescence; 0% DMSO, 100% Δ7-dafachronic acid. activation, % at 6.8 µM. actives 1.4% (n = 370,000). AID 652067;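 active means activation above the mean of all tested compounds plus 3 SD, cut at about 5.5% in these data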;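 further: 100% = response to 3 µM Δ7-dafachronic acid high control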
DAX1 inh-1 = inhibitors of DAX1 repression of SF-1 activated StAR promoter; HEK293T StAR-luciferase reporter, SF-1/DAX-1 repression relief; inhibition, % at 6.8 µM; actives 1.1% (n = 370,000); AID 652010;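 active means inhibition above the mean over all tested compounds plus 3 SD, cut at about 3.6% in these data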;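 further: 0% = DAX-1 cells with DMSO and 100% = cells lacking DAX-1 with DMSO; higher inhibition means more luminescence from relief of DAX-1 repression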
ssDAF12 agonist = activates DAF-12 receptor from parasite S. stercoralis; HEK293 ssDAF-12/GRIP1 lit1-tk-luc reporter, luminescence; % of 3 µM dafachronic acid response; activation, % at 6.8 µM; actives 1% (n = 370,000); AID 652126;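 active means activation above the mean over all tested compounds plus 3 SD, cut at about 0.9% in these data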;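 further: 0% = DMSO-only wells and 100% = 3 µM delta7-dafachronic acid wells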
GAA850 FXN act = activators of GAA850 frataxin (FXN) promoter. HEK293 lucGAA850 FXN promoter luciferase reporter, 24 h; percent of 10 µM SAHA response. activation, % at 6 µM. actives 0.56% (n = 360,000). AID 540364;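 active means activation above the average of all compounds screened plus 3 SD, cutoff fixed separately per campaign, cut at about 7.5% in these data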;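 further: 0% = DMSO wells and 100% = 10 µM SAHA wells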
hgDAF12 agonist = hgDAF-12 agonism, primary luciferase screen. actives 1.8% (n = 370,000). activation, % at 6.8 µM. HEK293 GAL4-hgDAF12 UAS-luciferase reporter, agonist luminescence; normalized to butyrate control. AID 687014;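 active means activation above a cutoff set at the mean of all screened compounds plus 3 SD, cut at about 10% in these data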;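 further: 0% = DMSO wells and 100% = sodium butyrate wells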
DAX1 inh-2 = inhibits human nuclear receptor DAX1 | P51843 | HEK293 Gal4-DAX1 luciferase reporter, luminescence | inhibition, % at 6.75 µM | actives 0.99% (n = 340,000) | AID 504766;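 active means inhibition above the mean over all tested compounds plus 3 SD, cut at about 4.2% in these data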;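 further: 0% = DAX1-transfected cells with DMSO and 100% = empty-vector control cells with DMSO; inhibition shows as a rise in luminescence from relieved DAX1 repression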
Target sequence (P51843 207-470 limits assumed): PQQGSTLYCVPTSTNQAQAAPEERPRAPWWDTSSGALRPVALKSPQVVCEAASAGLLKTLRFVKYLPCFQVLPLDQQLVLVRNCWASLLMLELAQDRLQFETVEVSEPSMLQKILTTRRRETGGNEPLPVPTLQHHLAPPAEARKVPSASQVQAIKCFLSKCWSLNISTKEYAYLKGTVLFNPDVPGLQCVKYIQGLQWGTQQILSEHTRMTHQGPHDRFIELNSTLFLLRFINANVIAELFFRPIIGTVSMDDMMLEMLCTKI
GAA30 FXN cntr = counter-screen for GAA850 frataxin promoter activators: GAA30 promoter activation; actives 66% (n = 1,900); shares compounds with GAA850 FXN act; HEK293 lucGAA30 FXN promoter luciferase, 24 h; DMSO = 0%, 5 µM ipriflavone = 100%; activation, % at 6 µM; AID 588350;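 active means mean activation above the mean of solvent-only control wells plus 3 SD, cut at about 22% in these data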;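 further: counterscreen of GAA850 promoter hits where activity marks nonselective or luminescence artifacts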
FXN GAA850 conf = confirmation of GAA850 frataxin (FXN) promoter activators | activation, % at 6 µM | actives 86% (n = 1,900) | HEK293 lucGAA850 FXN promoter luciferase reporter, 24 h; 100% = activation by SAHA | shares compounds with GAA850 FXN act | AID 588351;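 active means mean activation above a set limit taken from the primary screen, cut at about 8% in these data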;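 further: 0% = DMSO wells and 100% = 10 µM SAHA wells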
* hit, by the source's call. This is a sample that favours compounds with a hit; in the whole collection about 4.5% have one here.

How did NS(=O)(=O)c1ccc(NC(=O)CSc2nnc(-c3cccs3)o2)cc1 do in these assays?
hcDAF-12 act: 0.1; DAX1 inh-1: -2.1; ssDAF12 agonist: -1.2; hgDAF12 agonist: 4.4

Results for CCN(CC)c1ccc(S(=O)(=O)N2CCCCC2)cc1NC(=O)CSCc1c(C)noc1C ?
hcDAF-12 act: -1.9; DAX1 inh-1: -1.8; ssDAF12 agonist: -1.2; GAA850 FXN act: 10.4*; hgDAF12 agonist: -0.4; DAX1 inh-2: -0.3; GAA30 FXN cntr: 21.1; FXN GAA850 conf: 22.2*

What do the screens show for `CC(C)CN1C(=O)C[C@@]2(C(=O)N(C)c3ccc(NS(=O)(=O)C4CCCCC4)cc32)C1c1ccccc1` (stereo partly specified)?
hcDAF-12 act: -0.6; DAX1 inh-1: -0.5; ssDAF12 agonist: -1.5; hgDAF12 agonist: -3.6

How did CCc1ccc2oc(-c3cc(N)cc(C)c3O)nc2c1 do in these assays?
hcDAF-12 act: 3.1; DAX1 inh-1: 0.8; ssDAF12 agonist: 0.3; GAA850 FXN act: 7.7*; hgDAF12 agonist: 2.2; DAX1 inh-2: 0.1; GAA30 FXN cntr: 81.5*; FXN GAA850 conf: 39.9*

What do the screens show for `CCOC(=O)N1CCN(C(=O)c2ccc(NS(C)(=O)=O)cc2)CC1`?
hcDAF-12 act: -0.6; DAX1 inh-1: 0.5; ssDAF12 agonist: -0.4; GAA850 FXN act: 9.4*; hgDAF12 agonist: 0.4; DAX1 inh-2: 1.0; GAA30 FXN cntr: 26.6*; FXN GAA850 conf: 16.5*

What do the screens show for `COc1ccc(C(=O)C[n+]2ccc3c(c2)nc(Cc2ccccc2)n3C)cc1`?
hcDAF-12 act: -1.1; DAX1 inh-1: -0.3; ssDAF12 agonist: -1.0; hgDAF12 agonist: -1.4

How did COc1ccc2c(c1)oc(=O)c1ccccc12 do in these assays?
hcDAF-12 act: 1.1; DAX1 inh-1: 0.8; ssDAF12 agonist: -1.2; GAA850 FXN act: 4.0; hgDAF12 agonist: 3.4; DAX1 inh-2: 1.5

How did COc1ccc(C(=O)OCCN2CCN(C3CN(Cc4cn(Cc5cccc(F)c5)nn4)S(=O)(=O)C3)CC2)cc1OC (stereo unspecified) do in these assays?
hcDAF-12 act: -3.4; DAX1 inh-1: -2.0; ssDAF12 agonist: -1.9; hgDAF12 agonist: 0.7

Results for CCOC(=O)c1c(CSC(=N)N)n(-c2ccc(C)cc2)c2cc(Br)c(OC(C)=O)cc12 ?
hcDAF-12 act: -1.3; DAX1 inh-1: 0.3; ssDAF12 agonist: -0.8; GAA850 FXN act: 12.5*; hgDAF12 agonist: 1.4; DAX1 inh-2: 1.0; GAA30 FXN cntr: -10.2; FXN GAA850 conf: 38.0*

How did O=C(Nc1nc(Cc2ccccc2)c(-c2ccccc2)n1Cc1ccccc1)c1ccccc1 do in these assays?
hcDAF-12 act: -0.3; DAX1 inh-1: 0.6; ssDAF12 agonist: -1.3; hgDAF12 agonist: -0.5

How did Cc1cc(N2CCCC2)nc2ccccc12 do in these assays?
hcDAF-12 act: 1.0; DAX1 inh-1: 0.0; ssDAF12 agonist: -1.1; GAA850 FXN act: 1.8; hgDAF12 agonist: -1.9; DAX1 inh-2: -1.1

Results for CCC(=O)NC(=S)Nc1ccc(-c2nc3ccccc3s2)cc1 ?
hcDAF-12 act: 2.0; DAX1 inh-1: 2.3; ssDAF12 agonist: -0.3; GAA850 FXN act: 1.8; hgDAF12 agonist: 6.8; DAX1 inh-2: 3.5

How did Cc1cccc(NC(=O)Nc2cccc(C#N)c2)n1 do in these assays?
hcDAF-12 act: -0.7; DAX1 inh-1: 1.3; ssDAF12 agonist: 0.2; GAA850 FXN act: 8.0*; hgDAF12 agonist: 4.2; DAX1 inh-2: 5.4*; GAA30 FXN cntr: 90.3*; FXN GAA850 conf: 70.3*

Results for Cc1cc(C(=O)Cn2ncc(Cl)c(Cl)c2=O)c(C)n1CC(F)(F)F ?
hcDAF-12 act: -0.6; DAX1 inh-1: 0.8; ssDAF12 agonist: -1.2; GAA850 FXN act: 13.7*; hgDAF12 agonist: -2.1; DAX1 inh-2: -0.2; GAA30 FXN cntr: 20.9; FXN GAA850 conf: 22.5*

Results for COc1ccc(N2Cc3ccc(OC)c(OC)c3C2=O)cc1 ?
hcDAF-12 act: 1.5; DAX1 inh-1: 1.1; ssDAF12 agonist: -0.8; GAA850 FXN act: 8.5*; hgDAF12 agonist: 10.2; DAX1 inh-2: 1.6; GAA30 FXN cntr: 100.5*; FXN GAA850 conf: 28.3*

What do the screens show for `Cc1ccc(OCc2nnc(SCC(=O)c3ccc4ccccc4c3)n2-c2ccc(Cl)cc2)cc1`?
hcDAF-12 act: 1.3; DAX1 inh-1: 0.1; ssDAF12 agonist: -0.6; hgDAF12 agonist: 3.1

Results for C=CCNc1sc(C(=O)c2ccccc2)c(N)c1-c1nc2ccccc2s1 ?
GAA850 FXN act: 8.0*; DAX1 inh-2: 1.0; GAA30 FXN cntr: -5.4; FXN GAA850 conf: 10.7*

How did CN1/C(=C/C(=O)c2nc(S(C)(=O)=O)ncc2Cl)C(C)(C)c2ccccc21 do in these assays?
GAA850 FXN act: 9.8*; DAX1 inh-2: -4.5; GAA30 FXN cntr: -108.9; FXN GAA850 conf: -19.1

Results for O=C(O)c1cccc(N2CCCC2=O)c1 ?
hcDAF-12 act: -2.1; DAX1 inh-1: 0.1; ssDAF12 agonist: -1.6; GAA850 FXN act: -0.2; hgDAF12 agonist: -1.2; DAX1 inh-2: -0.1

Results for CN1CCN(c2ccc(NC(=O)c3cc4ccccc4o3)cc2)CC1 ?
hcDAF-12 act: 2.7; DAX1 inh-1: 1.7; ssDAF12 agonist: 0.4; GAA850 FXN act: 7.7*; hgDAF12 agonist: 9.4; DAX1 inh-2: 1.8; GAA30 FXN cntr: 137.6*; FXN GAA850 conf: 38.5*

What do the screens show for `COC(=O)C[C@H]1C[C@@H]2c3cc(NS(=O)(=O)c4ccc(OC)cc4)ccc3O[C@@H]2[C@H](CO)O1`?
hcDAF-12 act: -2.1; DAX1 inh-1: -0.5; ssDAF12 agonist: -1.3; GAA850 FXN act: 1.4; hgDAF12 agonist: 1.0; DAX1 inh-2: 3.9

Results for Cc1ccc(S(=O)(=O)NCCC(=O)N2CCN(c3cccc(Cl)c3)CC2)cc1C ?
hcDAF-12 act: -1.8; DAX1 inh-1: 0.1; ssDAF12 agonist: -1.2; GAA850 FXN act: 10.6*; hgDAF12 agonist: -0.1; DAX1 inh-2: -0.7; GAA30 FXN cntr: -5.2; FXN GAA850 conf: 1.1

Results for COc1ccc(C2C=C(C34CC5CC(CC(C5)C3)C4)NC(=S)N2)cc1OC (stereo unspecified) ?
hcDAF-12 act: -1.0; DAX1 inh-1: -0.3; ssDAF12 agonist: -1.3; GAA850 FXN act: 7.7*; hgDAF12 agonist: -1.8; DAX1 inh-2: 1.0; GAA30 FXN cntr: 10.3; FXN GAA850 conf: 11.2*

Screening data (PubChem)
